In the library only some 7.8% were active in any assay of this set; here they are far more common.
HCMV antiviral: qHTS Assay for inhibitors of the human cytomegalovirus (HCMV); 410,000 compounds, 4.5% hits; HFF cells, HCMV-luciferase reporter, 72 h; stronger effect = lower value; AID 1259415, 2018; activity change, negative = inhibition, % at 57.5 µM; in the data active means activity change below about -60%; inconclusive means no clear call, values can overlap the other calls; inactive means above about -39%
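Human foreskin fibroblasts infected with luciferase-reporter HCMV at MOI 1 PFU/cell, compounds at two doses. Luciferase measured 72 h post infection; normalized to buffer-only basal and Salinomycin (10uM) controls.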
MARV entry inh: qHTS for inhibitors of binding or entry into cells for Marburg Virus. Potency, µM (highest dose often 37.8 µM), for inactives: at the top dose activity change, negative = inhibition, actives largely listed as inhibitors. Marburg virus pseudotyped entry inhibition, cell reporter. 300,000 compounds, 1.8% hits; calls by dose curve; tested in HEK293 cells; further: potency means the concentration at half of the fitted maximal effect
HCV inhibitor: qHTS Assay for Inhibitors of Hepatitis C Virus (HCV); Huh7.5.1 HCVcc-Cre infection, luciferase reporter, 44 h; Potency, µM (highest dose often 41.8 µM), for inactives: at the highest dose activity change, negative = inhibition, most hits filed as inhibitors; 340,000 compounds, 3.4% hits; AID 651820, 2012; active means well fitted inhibition curve with a large enough effect; inconclusive means small, poorly fitted or top-dose-only effect, or another doubt; inactive means no such curve, though single readings can be large or run the other way; further: potency means the concentration at half of the fitted maximal effect
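Reporter virus HCVcc-Cre (~0.5 moi) infects cells exposed to compound; seeding density 1,000 cells/well with 4 h settling beforehand. Luminescence, 15 sec read, taken 44 h post-infection following a 15 min RT substrate incubation.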
VACV mCherry inh: qHTS for Stage-Specific Inhibitors of Vaccinia Orthopoxvirus: mCherry Reporter Primary qHTS; Vaccinia virus mCherry reporter infection, fluorescence; Potency, µM (doses to about 36.5 µM), inactives show top-dose activity change, negative = inhibition, usual class: inhibitors; 310,000 compounds, 0.63% hits; AID 720579, 2013; calls by dose curve; tested in A549 cells; further: potency means the concentration at half of the fitted maximal effect; nearly all actives have a fitted effect of over 35% in size
Lassa entry inh: qHTS for Inhibitors of binding or entry into cells for Lassa Virus | AID 540256, 2011 | Lassa virus pseudotype entry inhibition, cell reporter | Potency, µM (highest dose often 37.9 µM), for inactives: at the highest dose activity change, negative = inhibition, usual class: inhibitors | 300,000 compounds, 1.2% hits; calls by dose curve; tested in HEK293 cells; further: potency means the concentration at half of the fitted maximal effect; nearly all actives have a fitted effect of over 50% in size
Vaccinia Venus: qHTS for Stage-Specific Inhibitors of Vaccinia Orthopoxvirus: Venus Reporter Primary qHTS | Vaccinia virus Venus reporter expression, fluorescence | Potency, µM (top dose mostly 36.5 µM), for the others: top-dose activity change, negative = inhibition, usual class: inhibitors | 330,000 compounds, 0.46% hits; calls by dose curve; tested in A549 cells; further: potency means the concentration at half of the fitted maximal effect; nearly all actives have a fitted effect of over 30% in size
Starred values were filed as active, the others as inactive; i = inactive; ? = inconclusive; / = no result shown; ! = repeats disagree; [ ] = remark or other dose. On the % scale 0 is the no-effect control and ±100 the full control effect.

SMILES | HCMV antiviral | MARV entry inh | HCV inhibitor | VACV mCherry inh | Lassa entry inh | Vaccinia Venus
Cc1c(Cc2ccc3c(c2)OCO3)sc(NC(=O)c2ccc3ccccc3c2)c1C(N)=O | 24.5 | -0.4% | ? | -19.4% | -8.8% | -15.2%
Cc1cc(N2CCOCC2)ccc1/C=C1\NC(=O)N(Cc2ccccc2F)C1=O | -5.3 | 2.5% | 3.98µM* | / | ? | /
NS(=O)(=O)c1ccc(NCc2c(F)cccc2Cl)cc1 | -26.4 | 3.3% | 6.9% | / | -0.2% | /
Nc1cccnc1S(=O)(=O)c1ccccc1 | 8.4 | 0.1%[46.1 µM] | 13.0% | i | ? | -15.5%
CCNC(=S)NNC(=O)c1ccc(S(=O)(=O)NCc2ccco2)cc1 | -100.1* | ? | 18.0% | -11.6% | -7.5% | -17.9%
CCOc1cc2ccccc2cc1C(=O)OCC(=O)Nc1ccc(Br)cc1 | / | / | / | -2.2% | / | -10.7%
COc1ccccc1CNC(=O)Cn1c(=O)oc2cc(S(=O)(=O)N3CCCC3)ccc21 | -60.6*! | 1.3%[46.1 µM] | -2.7% | -20.4% | -23.0%[46.1 µM] | -15.6%
COc1ccc(Cl)cc1-c1noc([C@@H]2O[C@H](CO)[C@H](O)[C@H](O)[C@H]2O)n1 | -72.9* | / | / | 21.2% | / | -4.4%
CCOc1ccc(N2C(=O)/C(=C/c3ccccc3)N=C2SC)cc1 | -20.6 | / | -15.1% | / | / | /
O=C(c1ccccc1)N1CCc2ccccc21 | 6.4 | 13.1% | 7.0% | -16.3% | 3.9% | -16.8%
Cc1c(Cl)ccc2sc(NC(=O)c3ccc(S(=O)(=O)N4CCCC4)cc3)nc12 | 22.4 | / | / | -17.3% | 6.4%[46.1 µM] | -17.4%
O=C(Nc1c(C(=O)c2ccc(F)cc2)oc2ccccc12)c1cc(-c2ccccc2)on1 | -5.7 | -5.4%[46.1 µM] | / | i | -0.4%[46.1 µM] | -20.9%
O=C(NCCc1csc(-c2ccccc2)n1)c1cccs1 | 1.8 | / | ? | -8.1% | / | -12.8%
CNc1ccc(/C=C2\C=Cc3ccccc32)cc1I | / | / | / | -29.7% | / | -20.5%
O=C(NNC(=S)Nc1cccc(C(F)(F)F)c1)c1ccc(Cl)cc1Cl | -66.5* | ? | ? | ? | -0.4% | ?
O=C(Nc1ccc2oc(-c3cc(Br)ccc3Cl)nc2c1)c1ccc2ccccc2c1 | -93.5* | / | / | ? | 1.1%[46.1 µM] | -27.3%
N#CCOc1nc(N2CCCCC2)nc(N2CCCCC2)n1 | -37.5 | / | 14.1µM* | / | / | /
CC(C)c1ccc(NC(=O)C2CCCN(S(=O)(=O)c3ccc4c(c3)C(C)(C)C(=O)N4C)C2)cc1 (stereo not given) | ? | / | 12.6µM* | 3.3% | / | -20.3%
Cc1c(NC(=O)c2ccc([N+](=O)[O-])o2)cccc1-c1nc2ncccc2o1 | -86.5* | ? | ? | ? | -4.6% | ?
COC(=O)c1ccc(N2CCN(C(=O)C3CC3)CC2)c([N+](=O)[O-])c1 | -31.9 | ? | -5.3% | -14.4% | 12.5%[46.1 µM] | 1.3%
CC(C)(C)c1ccc(C(=O)Nc2ccc(N3CCOCC3)cc2)cc1 | -78.5* | ? | 1.78µM* | -16.5% | -28.3% | -29.8%
O=C(Nn1c(SCc2cccc([N+](=O)[O-])c2)nc2ccccc2c1=O)c1ccccc1 | 17.3 | ? | -10.4% | i | ? | -6.9%
CCOc1ccc(C(=O)Nc2cccc(C(=O)O)c2C)cc1Cl | ? | 5.8µM* | -0.4% | i | 9.2µM* | -8.5%
O=C1C(c2c(O)[nH]c3ccccc23)=Nc2ccccc21 | 59.8 | / | 14.0% | -8.7% | / | -1.8%
CCN(CC)CCN(C(=O)c1cc2ccccc2cc1OC)c1nc2ccc(F)cc2s1 | 19.4 | 5.62µM* | ? | -5.3% | -20.1%[46.1 µM] | -26.4%
SMILES | HCMV antiviral | MARV entry inh | HCV inhibitor | VACV mCherry inh | Lassa entry inh | Vaccinia Venus
CCOC(=O)C1(CCc2ccccc2)CCN(Cc2ccc3c(c2)OCCO3)CC1 | -77.0* | ? | ? | -12.6% | ? | -4.6%
O=C(Cn1nc(Cc2cccnc2)c2ccccc2c1=O)Nc1cccc(C(F)(F)F)c1 | ? | -5.2%[46.1 µM] | / | -15.7% | -15.6%[46.1 µM] | -10.6%
Cc1ccc(C)c(NC(=O)Cn2nc(C)c3nn(-c4ccc(Cl)cc4)c(C)c3c2=O)c1 | 2.4 | / | / | ? | ? | ?
Cc1c(Cl)ccc2c(C(O)CBr)cc(-c3ccccc3)nc12 (stereo not given) | -38.8 | ? | 10µM* | -5.1% | ? | -14.1%
Cc1ccc(C)c(COC(=O)c2cc(S(=O)(=O)N3CCCCC3)ccc2N2CCOCC2)c1 | -7.7 | ? | -0.4% | ? | 7.08µM* | -27.7%
COC(=O)c1c(C)oc2ccc(N(C(=O)c3ccncc3)S(=O)(=O)c3cc(C)ccc3C)cc12 | -64.8* | -28.9%[46.1 µM] | / | ? | ? | -27.5%
COc1cc(CN2CCc3nc(N4CCN(c5ncccn5)CC4)ncc3C2)cc(OC)c1OC | -62.9* | / | / | -25.0% | ? | ?
O=[N+]([O-])c1ccc(Cl)cc1Sc1nc2ccccc2o1 | -8.3 | -4.1% | ? | -27.2% | -13.3% | -12.1%
Nc1c(Br)cc(/C=C/c2ccnc3ccccc23)cc1Br | / | / | / | 7.4% | / | -26.9%
CCCCC(CC)COP(=O)(OCC(CC)CCCC)OCC(CC)CCCC (stereo not given) | 14.9 | / | 4.7% | 2.51µM* | / | ?
CCN(CC)CC#CCC(O)(c1ccccc1)c1ccc(Br)cc1 (stereo not given) | -61.8* | 23.1µM* | 10µM* | / | ? | /
COc1cccc(Nc2nc(-c3sc(C)nc3C)cs2)c1 | 10.0 | / | 5.01µM* | / | / | /
CC(Sc1ncn[nH]1)C(=O)NCc1ccccc1 (stereo not given) | -98.6* | 13.8%[46.1 µM] | 13.2% | -15.8% | -1.5%[46.1 µM] | -10.7%
O=C(Nc1ccc(S(=O)(=O)N2CCOCC2)cc1)c1ccc([N+](=O)[O-])o1 | -98.5* | ? | -22.3% | ? | -24.5% | 17.8µM*
COc1ccc(/C=C2\Sc3ccc(C(=O)NCc4cccnc4)cc3N(C)C2=O)cc1OC | -27.5 | ? | 8.91µM* | i | ? | -13.3%
O=C(Nc1ccncc1)c1ccc(Cl)c(S(=O)(=O)N2CCCCC2)c1 | / | ? | 10µM* | -4.4% | ? | -19.6%
Cc1ccc(NC(=O)c2cc(-c3ccc4c(c3)OCO4)on2)cc1 | ? | 1.3% | -6.4% | -7.1% | ? | -0.7%
COC(=O)CCC(C)C1CCC2C3CC[C@H]4CC(O)CC[C@@]4(C)C3CC(O)[C@]12C (stereo not given in full) | / | / | / | ? | / | 10µM*
CC(=O)N1CCCc2cc(S(=O)(=O)N3CCCC(C(=O)Nc4ccc(F)cc4F)C3)ccc21 (stereo not given) | -25.6 | / | / | -24.5% | -17.8%[46.1 µM] | -24.8%

Screening data (PubChem BioAssay)
